Compound activity: PubChem, Johns Hopkins Ion Channel Center
KCNQ2 pot – KCNQ2 (rat) channel potentiation; O88943; CHO-K1 KCNQ2, FluxOR thallium flux fluorescence; hits give high values; B-score at 10 µM; actives 0.54% (n = 310,000); AID 2239;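 active means fluorescence ratio B-score at least 3 SD of library B-scores, with initial fluorescence B-score within 3 of them, cut at about 5.3 in these data; same plate scores as AID 2156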;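 further: B-score of peak minus minimum over baseline fluorescence ratio after K+ and Tl+ stimulus; positive B-score means potentiation of KCNQ2 with more thallium influx and brighter signal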
KCNQ2 inh – blocks the rat KCNQ2 potassium channel; CHO-K1 KCNQ2, FluxOR thallium flux, 20 min; hits give low values; actives 1.1% (n = 310,000); B-score at 10 µM;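 active means fluorescence ratio B-score at most minus 3 library SDs, with starting brightness B-score within 2 library SDs, cut at about -5.5 in these data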
Kir21 conf inh – confirmation of mouse Kir2.1 potassium channel inhibitors. shares compounds with KCNQ2 pot. actives 41% (n = 2,300). Kir2.1-expressing cells, FluxOR thallium flux fluorescence; hits give low values. Tl flux remaining, % of negative control (hits give low values), % at 10 µM. AID 2032;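 active means Primary-screen hit whose thallium flux fell at least 3 control SD below untreated wells in both duplicates, with normal baseline fluorescence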;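 further: 0% = blank wells without stimulus and 100% = stimulated no-compound controls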
HEK293 Tl flux – counter-screen for Kir2.1 inhibitors: effect in parental HEK293 cells; actives 19% (n = 2,300); FluxOR thallium flux fluorescence; 0% = unstimulated blank wells; AID 2105; shares compounds with KCNQ2 pot; FluxOR signal as % of negative control (100 = no effect), % at 10 µM;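 active means dye signal at least 3 control SD above or below untreated wells in both duplicates, raw fluorescence within 3, either direction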;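 further: percent is based on the flux ratio of peak minus minimum fluorescence over baseline F0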
CHO-K1 Tl ctr – parental CHO-K1 activity in KCNQ2 potentiator counter-screen. shares compounds with KCNQ2 pot. parental CHO-K1 cells, FluxOR thallium flux fluorescence; zero = vehicle mean+3SD, 100% = vehicle-minus-blank window. activity increase over 3SD of controls, % at 10 µM. actives 43% (n = 1,200). AID 2282;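 active means signal rise of at least 3 SD above the untreated control mean, in both duplicate wells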;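 further: counter screen of KCNQ2 potentiator hits so any rise reflects channel-independent effects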
KCNQ1 pot spec – selectivity of KCNQ2 potentiators: effect on human KCNQ1. AID 2283. CHO KCNQ1 stable, FluxOR thallium flux fluorescence; beyond 3SD, as % of vehicle-control signal. actives 28% (n = 1,200). activation over 3SD threshold, % at 10 µM. shares compounds with KCNQ2 pot;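 active means fluorescence ratio rise of at least 3 SD of vehicle wells above their mean, in both replicate wells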;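 further: 0% = vehicle mean plus 3 SD and 100% = vehicle minus unstimulated blank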
Target sequence (P51787 whole entry, looked up): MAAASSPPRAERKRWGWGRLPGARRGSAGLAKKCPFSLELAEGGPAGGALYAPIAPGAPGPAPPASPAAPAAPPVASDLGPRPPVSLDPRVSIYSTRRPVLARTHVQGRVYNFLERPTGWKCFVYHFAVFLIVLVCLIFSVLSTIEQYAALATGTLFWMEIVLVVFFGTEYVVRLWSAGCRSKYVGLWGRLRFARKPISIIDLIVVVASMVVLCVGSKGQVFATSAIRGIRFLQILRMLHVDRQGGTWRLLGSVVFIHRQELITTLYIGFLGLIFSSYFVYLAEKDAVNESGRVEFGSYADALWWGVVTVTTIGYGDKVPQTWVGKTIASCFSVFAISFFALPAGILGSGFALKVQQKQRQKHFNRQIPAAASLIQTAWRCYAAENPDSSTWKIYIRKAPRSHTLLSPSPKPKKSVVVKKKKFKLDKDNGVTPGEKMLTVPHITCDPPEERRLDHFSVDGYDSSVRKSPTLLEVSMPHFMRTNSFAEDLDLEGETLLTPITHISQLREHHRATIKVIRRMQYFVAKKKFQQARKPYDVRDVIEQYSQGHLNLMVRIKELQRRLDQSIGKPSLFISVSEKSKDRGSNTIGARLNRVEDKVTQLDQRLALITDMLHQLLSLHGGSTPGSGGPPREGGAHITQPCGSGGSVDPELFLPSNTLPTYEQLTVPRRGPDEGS
KCNQ2 pot conf – confirmation of rat KCNQ2 potassium channel potentiators; shares compounds with KCNQ2 pot; CHO-KCNQ2 cells, FluxOR thallium flux fluorescence; potentiation, less the hit threshold, % at 10 µM; actives 68% (n = 1,200); AID 2287;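 active means fluorescence ratio rising 3 SD or more over the vehicle control mean in both replicates, plus primary screen hit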;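 further: peak minus minimum thallium fluorescence divided by baseline after K/Tl stimulus; 0% = vehicle mean plus 3 SD and 100% = vehicle minus unstimulated blank difference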
Kir21 spec – tests whether KCNQ2 potentiators also affect mouse Kir2.1; HEK293 Kir2.1, FluxOR thallium flux fluorescence; actives 2% (n = 1,200); shares compounds with KCNQ2 pot; activity over 3SD threshold, % at 10 µM;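 active means fluorescence ratio rise of at least 3 SD above the vehicle-control mean, seen in both replicates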;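 further: 0% = vehicle mean plus 3 SD and 100% = vehicle minus no-stimulus blank window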
KCNQ2 W236L MoA – KCNQ2 potentiators acting on retigabine-insensitive rat KCNQ2 W236L mutant | shares compounds with KCNQ2 pot | AID 2558 | current increase over 3SD of negative controls (%), hits give high values, % at 25 µM | actives 10% (n = 940) | CHO KCNQ2-W236L, automated patch clamp current;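 active means current increase at least 3 SD of the untreated controls above them in both duplicate recordings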
Starred values were filed as active, the others as inactive; i = inactive; · = no result shown. Compounds with a hit are over-represented: about 1.6% of the library has one in this group of screens.

SMILES | KCNQ2 pot | KCNQ2 inh | Kir21 conf inh | HEK293 Tl flux | others
CCC1(c2ccccc2)NC(=O)N(CC(=O)Nc2cc(Cl)ccc2N2CCOCC2)C1=O (centres undefined) | · | i | · | ·
COc1ccc(Cc2c(Cl)ncnc2Cl)cc1 | · | i | · | ·
CN(C)C(=O)COc1ccc2cc(-c3ccccc3)c(=O)oc2c1 | 0.63 | i | · | ·
CC(Sc1nnc2ccccn12)C(=O)NCc1ccc2c(c1)OCO2 (centres undefined) | · | i | · | ·
Cc1ccc(-c2oc3ccccc3c(=O)c2OCC(=O)O)cc1 | · | i | · | ·
COCCn1nnnc1C(c1ccc(OC)cc1)N1CCN(C(=O)c2ccco2)CC1 (centres undefined) | 2.3 | i | · | ·
COc1ccccc1CN=C1Nc2ccccc2CS1 | · | i | 58%* | i
Cc1c(C(=O)NCCN2CCOCC2)oc2ccc(Br)cc12 | 0.31 | i | · | ·
O=C(N/N=C/c1cc(Br)cc(Br)c1O)c1ccncc1 | 2.1 | i | · | ·
N#Cc1c(-c2ccco2)nc(SCC(=O)Nc2cccc(Cl)c2)[nH]c1=O | 5.5* | i | i | i | CHO-K1 Tl ctr=-13;KCNQ1 pot spec=-7;KCNQ2 pot conf=7.4*;Kir21 spec=-30;KCNQ2 W236L MoA=i
Cc1ccc(OCC(=O)N/N=C/c2cn(C)c3ccccc23)cc1 | 0.38 | i | · | ·
CC(=O)c1c(C)nc(-c2ccccc2)nc1NC(=O)C(C)C | · | i | · | ·
CC(=O)c1cccc(NC(=O)C(OC(=O)c2ccccc2NS(=O)(=O)c2cccs2)c2ccccc2)c1 (centres undefined) | · | i | · | ·
COc1cccc(C(C(=O)NC2CCCCC2)N(CCN2CCOCC2)C(=O)C2COc3ccccc3O2)c1 (centres undefined) | · | i | · | ·
O=C(Cn1ncc2c3ccccc3n(Cc3ccccc3F)c2c1=O)NCC1CCCO1 (centres undefined) | 6* | i | i | i | CHO-K1 Tl ctr=22*;KCNQ1 pot spec=-17;KCNQ2 pot conf=-4;Kir21 spec=-29;KCNQ2 W236L MoA=i
O=C(COc1ccc(S(=O)(=O)N2CCOCC2)cc1)NCC1CCCO1 (centres undefined) | 0.42 | i | · | ·
C=CCn1c(Cc2cccs2)nnc1SC/C=C/c1ccccc1 | · | i | 31%* | i
O=C(NCC(=O)N(c1ccc(F)cc1)C(C(=O)NC1CCCC1)c1cccnc1)c1ccco1 (centres undefined) | 3 | i | · | ·
O=S(=O)(NCCc1ccccn1)c1ccc(F)c(F)c1 | 6.1* | i | i | i | CHO-K1 Tl ctr=3.1*;KCNQ1 pot spec=-14;KCNQ2 pot conf=-7;Kir21 spec=-36;KCNQ2 W236L MoA=i
C=CCn1c(CSCc2ccccc2)nnc1SCC(=O)N1CCN(c2ccccc2)CC1 | · | i | · | ·
CC1=NC(C)(C)Cc2c(C)cccc21 | · | i | · | ·
COc1ccc(C(=O)NC(=S)N2CCC(C)CC2)cc1Br | 6.5* | i | i | 247%* | CHO-K1 Tl ctr=-14;KCNQ1 pot spec=-15;KCNQ2 pot conf=-2;Kir21 spec=-38;KCNQ2 W236L MoA=i
COc1ccc(CC(=O)NC2CCSc3ccccc32)c(OC)c1 (centres undefined) | · | i | 72%* | i
COc1cc(CNCCCCO)ccc1OCc1ccccc1F | 0.1 | i | · | ·
CCN(Cc1ccccc1)C(=O)C1CCN(CC2CC=CCC2)CC1 (centres undefined) | · | i | · | ·
COc1ccc(C)cc1NC(=O)C(OC(=O)CNC(=O)c1ccc(Br)cc1)c1ccccc1 (centres undefined) | · | i | · | ·
CC(C)c1nc(SCC(=O)c2ccc(F)cc2)c2ccccc2n1 | 11* | i | i | i | CHO-K1 Tl ctr=-9;KCNQ1 pot spec=-4;KCNQ2 pot conf=36*;Kir21 spec=-40;KCNQ2 W236L MoA=i
